Rows were chosen to be rich in hits. Some 19% of all compounds tested hit in one or more screens of this group.
ASM inhibitor: inhibitors of human secretory acid sphingomyelinase; P17405; placental ASM, HMU-PC fluorogenic substrate, 60 min; Potency, µM (series often up to 57.5 µM), for the others: top-dose activity change, negative = inhibition, actives largely listed as inhibitors; actives 0.006% (n = 340,000); AID 504937; also: potency is read from the fitted curve at half-maximal effect
Target sequence (P17405 47-631 limits assumed): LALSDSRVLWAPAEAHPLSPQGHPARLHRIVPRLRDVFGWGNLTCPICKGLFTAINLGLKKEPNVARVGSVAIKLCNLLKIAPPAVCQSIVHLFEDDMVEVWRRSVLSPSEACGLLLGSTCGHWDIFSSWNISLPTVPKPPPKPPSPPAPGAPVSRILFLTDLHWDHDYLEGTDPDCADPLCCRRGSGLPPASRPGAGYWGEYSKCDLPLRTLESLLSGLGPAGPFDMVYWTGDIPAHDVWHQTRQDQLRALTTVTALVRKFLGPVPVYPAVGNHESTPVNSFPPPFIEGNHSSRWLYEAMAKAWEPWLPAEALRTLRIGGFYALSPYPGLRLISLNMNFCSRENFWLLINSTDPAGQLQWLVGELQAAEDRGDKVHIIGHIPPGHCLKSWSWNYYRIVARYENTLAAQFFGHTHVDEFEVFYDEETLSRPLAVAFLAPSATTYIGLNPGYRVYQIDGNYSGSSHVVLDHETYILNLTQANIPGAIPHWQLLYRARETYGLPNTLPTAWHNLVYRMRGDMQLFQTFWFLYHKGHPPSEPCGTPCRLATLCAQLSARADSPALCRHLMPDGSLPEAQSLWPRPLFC
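Human placenta-derived ASM preincubated with compound 10 min at room temperature, then reacted with 9 uM (final) fluorogenic HMU-PC substrate for 60 min at 37 C. Stop solution raises pH to 10; fluorescence read at Ex 386/Em 447 nm.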
HepG2 viability: counter-screen for TGF-b inhibitors: cytotoxicity in HepG2 cells; HepG2 CAGA-GFP viability, ATP luminescence, 18 h; Potency, µM (highest dose often 46.1 µM), for the others: at the highest dose activity change, negative = cytotoxicity, usual class: cytotoxic; actives 0.76% (n = 410,000); AID 588856; also: potency is read from the fitted curve at half-maximal effect
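CellTiter-Glo luminescence gave cytotoxicity after 18 hours at 37 degrees C. The cells were HepG2 CAGA-GFP in 1% FBS DMEM, stimulated with 500 pg/mL TGF-beta after compound addition. %Activity was normalised to no-cell wells (complete cell-killing) and DMSO (no toxicity), and curves were fitted and classified.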
IL1B secr inh: inflammasome signaling inhibition, IL-1 beta readout. THP-1 LPS/ATP IL-1B secretion, AlphaLISA, 16 h; hits give low values. activity change, % at 57.5 µM. actives 4.7% (n = 360,000). AID 743279; in the data active = activity change below about -50%; inconclusive = mostly about -30% to -49%; also: % is scaled to controls: 0 for no effect and ±100 for the full control effect
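Secreted IL-1B measured by AlphaLISA bead assay after 16 h compound exposure of THP-1 cells; compounds (final up to 57.5 uM) added 1 h before LPS (250 ng/mL) and ATP (1.25 mM) stimulation; lower signal means less secretion.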
DT40 TDP1 CPT: DT40-hTDP1 cell growth loss with CPT; chicken DT40 Tdp1-/-;hTDP1 cells + 20 nM CPT, ATP luminescence, 48 h; Potency, µM (top dose mostly 46.2 µM), for the others: at the highest dose activity change, negative = growth inhibition, most hits filed as inhibitors; actives 12% (n = 420,000); AID 686979; also: potency is read from the fitted curve at half-maximal effect; % is scaled to controls: 0 for no effect and ±100 for the full control effect; nearly all actives have a fitted effect of over 55% in size
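Chicken DT40 Tdp1-/- cells complemented with human TDP1, 400 cells/well, exposed to compounds plus 20 nM camptothecin for at least 48 h at 37 C; viability read as ATP content by CellTiter-Glo luminescence.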
TGFb inhibitor: inhibitors of TGF-b signaling; HepG2 CAGA-GFP TGF-b/SMAD3 reporter, GFP fluorescence, 18 h; TGF-beta stimulated, 500 pg/mL final; Potency, µM (top dose mostly 46.1 µM), without a hit: top-dose activity, negative = inhibition, usual class: inhibitors; actives 1.2% (n = 410,000); AID 588855; also: potency is read from the fitted curve at half-maximal effect; % is scaled to controls: 0 for no effect and ±100 for the full control effect; nearly all actives have a fitted effect of over 65% in size
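GFP signal (ex488/em500-530) from TGF-beta-stimulated HEPG2 CAGA-GFP cells, 500 pg/mL final, 18 h at 37 degrees C in DMEM plus 1% FBS, normalized to unstimulated and DMSO-stimulated controls.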
TDP1 cell noCPT: qHTS for Inhibitors of human tyrosyl-DNA phosphodiesterase 1 (TDP1): qHTS in cells in absence of CPT | DT40 Tdp1-/- hTDP1 cells, no CPT, ATP luminescence, 48 h | Potency, µM (series often up to 46.2 µM), for the others: at the highest dose activity change, negative = growth inhibition, actives largely listed as inhibitors | actives 15% (n = 420,000) | AID 686978, 2013; also: potency is read from the fitted curve at half-maximal effect; % is scaled to controls: 0 for no effect and ±100 for the full control effect; nearly all actives have a fitted effect of over 55% in size
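Chicken DT40 Tdp1-/- cells stably complemented with human TDP1 were seeded at 400 cells/well with DMSO in place of 20 nM camptothecin. After compound pinning, cells grew at least 48 hr at 37 °C; viability read by CellTiter-Glo luminescence.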
Numbers without * were called inactive; ? = inconclusive; · = no result shown. Unless noted, calls follow the shape of the dose curve; as a rule, active = well fitted curve in the direction sought with a large enough effect; inconclusive = small, poorly fitted or top-dose-only effect, or another doubt; inactive = no such curve, though single readings can be large; an effect the other way counts as inactive or inconclusive.

SMILES	ASM inhibitor	HepG2 viability	IL1B secr inh	DT40 TDP1 CPT	TGFb inhibitor	TDP1 cell noCPT
c1ccc(-c2cn(-c3ccccc3)c3[n+]2CCCS3)cc1	-4%	6%	-1	3.3µM*	-3%	3.7µM*
Cc1ccc(C)c(N2CCN(CCCNC(=O)Cn3cc4c(n3)CCC(C)C4)CC2)c1 (stereo not given)	0%	0%	0	16µM*	-13%	15µM*
O=C(O)Cn1c2ccccc2c2nc3ccccc3nc21	·	-24%	6	-1%	0%	-2%
Clc1cccc(CNCCCSc2nnnn2-c2ccccc2)c1	·	-50%	·	?	0%	?
CCCOc1ccc(C(=O)NNC(=S)NC(=O)c2ccccc2[N+](=O)[O-])cc1	-2%	-20%	52	10µM*	-19%	10µM*
CCSc1nc2ccccc2c(OCc2ccc(Cl)cc2)c1C(=O)OC	·	-22%	·	-28%	?	?
COc1ccc(CN2C(=O)C(C)Nc3ncnc(N4CCN(c5ccccc5)CC4)c32)cc1 (stereo not given)	-3%	-12%	-26	?	-5%	?
Cc1cc(C)c2c(=O)cc(C(=O)Nc3sc4c(c3C(=O)NCc3ccco3)CCCC4)oc2c1	·	1%	·	-14%	4%	-22%
CCOC(=O)C1C(c2ccc3c(c2)OCO3)NC(=O)NC1(O)C(F)(F)F (stereo not given)	2%	1%	0	9.2µM*	0%	13µM*
CC(NC(=O)OC(C)(C)C)C(=O)NC(CCC(=O)OCc1ccccc1)C(N)=O (stereo not given)	6%	10%	-8	-28%	0%	29µM*
O=C(O)Cn1cc(/C=C/[N+](=O)[O-])c2ccccc21	-2%	11%	-11	-1%	-22%	-9%
O=C(NC(c1ccc(Cl)cc1)c1ccsc1)C1CCN(Cc2cccc(Cl)c2)CC1 (stereo not given)	·	-49%	0	5.2µM*	?	4.6µM*
CC(NCc1ccc(N(C)C)cc1)C1CC2CCC1C2 (stereo not given)	1%	-35%	-61*	?	3%	?
O=C(Nc1ccc(Cc2ccncc2)cc1)c1ccc(S(=O)(=O)N2CCCC2)cc1	-3%	-19%	-96*	13µM*	-5%	10µM*
COc1ccc(NC(=O)c2cc3ccccc3cc2OC)cc1OC	-8%	-13%	-20	?	-4%	18µM*
Nc1n[nH]c(N)c1N=Nc1cccc(F)c1	0%	0%	-78*	?	-18%	-12%
CCn1c(=O)sc2cc(NS(=O)(=O)c3ccc(F)c(C)c3)ccc21	·	-28%	·	10µM*	?	10µM*
CCOc1ccc(-n2c(SCC(=O)NC)nnc2-c2ccco2)cc1	3%	13%	6	8%	0%	-2%
COC(=O)c1ccc(N(CC(=O)NC2CCCC2)C(=O)c2ccc(C)s2)cc1	0%	14%	14	-8%	1%	-11%
COc1ccccc1NC(=O)COC(=O)c1c(NC(C)=O)sc(C)c1C	·	-4%	1	?	8%	16µM*
Cc1ccc(-c2nnc(Nc3cccc(Br)c3)c3ccccc23)cc1S(=O)(=O)N1CCN(C)CC1	·	-19%	·	13µM*	11%	18µM*
O=C(Nc1ccccc1)Nc1nnc(SCc2ccc(Cl)cc2)s1	1%	6%	25	?	15%	-22%
CCCS(=O)(=O)N1CCC(C(=O)NCCCN(CC)c2cccc(C)c2)CC1	-1%	-12%	-5	?	4%	?
C[C@]12c3[nH]c4ccc(Cl)cc4c3CCN1C(=O)[C@@H](CC(=O)NCCN1CCOCC1)C[C@@H]2C(=O)N1CCCCC1	-4%	1%	-22	?	-3%	16µM*
COc1ccc(Nc2nc(N3CCCC3)nc(N3CCOCC3)n2)cc1	1%	-30%	·	·	-8%	·
SMILES	ASM inhibitor	HepG2 viability	IL1B secr inh	DT40 TDP1 CPT	TGFb inhibitor	TDP1 cell noCPT
COCCNC(=O)CCc1nnc2ccc(N3CCC(C)CC3)nn12	1%	-19%	-7	-1%	-5%	22%
CC(C)Cn1c2c(c(=O)[nH]c1=O)C(C(F)(F)F)(C(F)(F)F)N=C(CCC1CCCCC1)N2	-3%	-5%	-6	6.5µM*	5%	4.1µM*
CCc1nnc(SCC(=O)Nc2cc(Cl)c(OC)cc2OC)c2cc3oc(C)cc3n12	·	-1%	·	?	-8%	?
CC(Nc1ncnc2sccc12)c1ccccc1 (stereo not given)	1%	-8%	-8	2.6µM*	-12%	0.92µM*
Cc1cc(CNC(=O)COc2ccc(F)cc2)c2ccccc2n1	-3%	-3%	25	?	?	21µM*
O=C(CN1C(=O)COc2ccc(Cl)cc21)Nc1cccc(C(=O)O)c1	·	1%	·	-6%	7%	-8%
CCOC(=O)c1c(NC(=O)COc2ccc(Br)cc2)sc(C(C)=O)c1C	·	-21%	·	?	-19%	9.2µM*
CCOC(=O)c1c(CSC(=N)N)n(-c2ccc(Br)cc2)c2cc(Br)c(OC(C)=O)cc12	-13%	-19%	-109*	?	10%	23µM*
CCOC(=O)C(C(=O)Cc1ccccc1)c1ccccc1 (stereo not given)	2%	-1%	-2	6%	0%	-13%
CCOC(=O)c1cn(Cc2c(C)c(C)c(C)c(C)c2C)nn1	3%	-10%	22	16µM*	16%	23µM*
Cc1ccc(NC(=O)c2ccc(NCCN)c([N+](=O)[O-])c2)cc1Cl	-25%	18µM*	-16	?	?	21µM*
CC(OC(=O)CCC(=O)c1cccs1)C(=O)NC1CCCCC1C (stereo not given)	4%	-20%	-24	-22%	-5%	5%
COc1cc(/C=C(\C#N)C(=O)Nc2ccc3c(c2)OCCO3)ccc1O	-8%	-15%	-3	?	61%	?
CC(NC(=O)Nc1ccc(F)cc1F)c1ccc2c(c1)OCO2 (stereo not given)	0%	-1%	-1	?	9%	-5%
Nc1nc(-c2cc3ccccc3o2)cs1	-1%	-6%	-75*	6%	-18%	-16%

High-throughput results deposited in PubChem BioAssay by National Center for Advancing Translational Sciences (NCATS).
